From the supplement of paper PMC10849652
Targets with a hit are over-represented here; the source holds about 8,800 in all. About 0.5% of all pairs of compound and target were hits. Unmarked numbers belong to inactive results.

Tests used:
Assay in all cases: log2 fold change, soluble protein after heating vs DMSO (PISA); higher = thermal stabilisation; K562 lysate, 10 uM; active = over 0.2 and 3.5 SD of the protein, either way, in both replicates (recomputed)
alvocidib = compound: CN1CC[C@H](c2c(O)cc(O)c3c(=O)cc(-c4ccccc4Cl)oc23)[C@H](O)C1 [alvocidib]
Procedure, shortened: (§1)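 The values are log-two fold changes in thermal stability compared with solvent controls and come from duplicates. They were obtained by TMTpro 16plex LC-MS/MS, with channel sums equalised, on the supernatant after 21,000xg for 90 min. That supernatant came from crude K562 extract at 1 mg/mL protein treated with 10 μM compound for 30 min, heated for 3 min across 48°C-58°C, pooled and brought to 0.5% NP-40 at 4°C.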

[1] = compound: COc1cc2nc(-c3cc(F)ccc3O)nc(N[C@@H]3CNC[C@H]3C(C)(C)O)c2cc1OC
Procedure, shortened: as §1

lapatinib = compound: CS(=O)(=O)CCNCc1ccc(-c2ccc3ncnc(Nc4ccc(OCc5cccc(F)c5)c(Cl)c4)c3c2)o1 [lapatinib]
Procedure, shortened: as §1

pictilisib = compound: CS(=O)(=O)N1CCN(Cc2cc3nc(-c4cccc5[nH]ncc45)nc(N4CCOCC4)c3s2)CC1 [pictilisib]
Procedure, shortened: as §1

crizotinib = compound: C[C@@H](Oc1cc(-c2cnn(C3CCNCC3)c2)cnc1N)c1c(Cl)ccc(F)c1Cl [crizotinib]
Procedure, shortened: as §1

[2] = compound: C[C@H](C1=CC=C(C=C1)C(=O)NC2=C3C=CNC3=NC=C2)N
Procedure, shortened: as §1

gandotinib = compound: Cc1cc(Nc2cc(CN3CCOCC3)c3nc(C)c(Cc4ccc(Cl)cc4F)n3n2)n[nH]1 [gandotinib]
Procedure, shortened: as §1

doramapimod = compound: Cc1ccc(-n2nc(C(C)(C)C)cc2NC(=O)Nc2ccc(OCCN3CCOCC3)c3ccccc23)cc1 [doramapimod]
Procedure, shortened: as §1

bafetinib = compound: Cc1ccc(NC(=O)c2ccc(CN3CC[C@H](N(C)C)C3)c(C(F)(F)F)c2)cc1Nc1nccc(-c2cncnc2)n1 [bafetinib]
Procedure, shortened: as §1

[3] = compound: Cc1cccc(CC(=O)N2CCc3c2ccc(-c2cn(C)c4ncnc(N)c24)c3F)n1
Procedure, shortened: as §1

[4] = compound: CNc1nc(-c2ccc3c(N)n[nH]c3c2)cc(N2C[C@@H](C(=O)NC3CCCCC3)CC[C@H]2C)n1
Procedure, shortened: as §1

duvelisib = compound: C[C@H](Nc1ncnc2nc[nH]c12)c1cc2cccc(Cl)c2c(=O)n1-c1ccccc1 [duvelisib]
Procedure, shortened: as §1

defactinib = compound: CNC(=O)c1ccc(Nc2ncc(C(F)(F)F)c(NCc3nccnc3N(C)S(C)(=O)=O)n2)cc1 [defactinib]
Procedure, shortened: as §1

encorafenib = compound: COC(=O)N[C@@H](C)CNc1nccc(-c2cn(C(C)C)nc2-c2cc(Cl)cc(NS(C)(=O)=O)c2F)n1 [encorafenib]
Procedure, shortened: as §1

[5] = compound: COC(=O)[C@H](CCSC)NC(=O)C1=C(C=C(C=C1)NC[C@H](CS)N)C2=CC=CC=C2
Procedure, shortened: as §1

tozasertib = compound: Cc1cc(Nc2cc(N3CCN(C)CC3)nc(Sc3ccc(NC(=O)C4CC4)cc3)n2)n[nH]1 [tozasertib]
Procedure, shortened: as §1

Tubastatin A = compound: CN1CCc2c(c3ccccc3n2Cc2ccc(C(=O)NO)cc2)C1 [Tubastatin A]
Procedure, shortened: as §1

[6] = compound: CNC(=O)C1=CC=CC=C1NC2=NC(=NC=C2Cl)NC3=C(C=C(C=C3)N4CCOCC4)OC
Procedure, shortened: as §1

alisertib = compound: COc1cc(Nc2ncc3c(n2)-c2ccc(Cl)cc2C(c2c(F)cccc2OC)=NC3)ccc1C(=O)O [alisertib]
Procedure, shortened: as §1

gefitinib = compound: COc1cc2ncnc(Nc3ccc(F)c(Cl)c3)c2cc1OCCCN1CCOCC1 [gefitinib]
Procedure, shortened: as §1

Sequence of UniProt Q9Y287 (Q9Y287 whole entry, looked up): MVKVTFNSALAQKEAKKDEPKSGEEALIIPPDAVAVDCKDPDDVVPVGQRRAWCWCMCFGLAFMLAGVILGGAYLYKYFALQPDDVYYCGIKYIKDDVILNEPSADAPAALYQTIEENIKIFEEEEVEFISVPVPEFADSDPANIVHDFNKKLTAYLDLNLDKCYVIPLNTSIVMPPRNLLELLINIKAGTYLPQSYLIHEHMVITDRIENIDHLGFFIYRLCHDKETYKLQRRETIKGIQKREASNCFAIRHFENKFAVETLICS
Sequence of UniProt Q96EW2 (Q96EW2 whole entry, looked up): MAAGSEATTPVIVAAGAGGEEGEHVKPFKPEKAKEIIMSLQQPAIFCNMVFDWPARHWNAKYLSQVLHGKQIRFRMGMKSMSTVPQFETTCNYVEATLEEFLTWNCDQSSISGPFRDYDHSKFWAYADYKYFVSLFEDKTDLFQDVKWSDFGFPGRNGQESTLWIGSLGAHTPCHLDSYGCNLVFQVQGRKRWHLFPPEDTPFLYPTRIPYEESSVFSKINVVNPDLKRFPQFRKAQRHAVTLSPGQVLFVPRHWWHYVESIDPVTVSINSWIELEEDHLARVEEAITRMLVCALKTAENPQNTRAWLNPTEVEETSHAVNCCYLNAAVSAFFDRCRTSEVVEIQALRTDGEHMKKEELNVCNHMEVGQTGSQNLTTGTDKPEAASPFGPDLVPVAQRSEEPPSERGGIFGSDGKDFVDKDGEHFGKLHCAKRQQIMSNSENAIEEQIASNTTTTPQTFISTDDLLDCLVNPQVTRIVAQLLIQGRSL
Sequence of UniProt P42858 (P42858 whole entry, looked up): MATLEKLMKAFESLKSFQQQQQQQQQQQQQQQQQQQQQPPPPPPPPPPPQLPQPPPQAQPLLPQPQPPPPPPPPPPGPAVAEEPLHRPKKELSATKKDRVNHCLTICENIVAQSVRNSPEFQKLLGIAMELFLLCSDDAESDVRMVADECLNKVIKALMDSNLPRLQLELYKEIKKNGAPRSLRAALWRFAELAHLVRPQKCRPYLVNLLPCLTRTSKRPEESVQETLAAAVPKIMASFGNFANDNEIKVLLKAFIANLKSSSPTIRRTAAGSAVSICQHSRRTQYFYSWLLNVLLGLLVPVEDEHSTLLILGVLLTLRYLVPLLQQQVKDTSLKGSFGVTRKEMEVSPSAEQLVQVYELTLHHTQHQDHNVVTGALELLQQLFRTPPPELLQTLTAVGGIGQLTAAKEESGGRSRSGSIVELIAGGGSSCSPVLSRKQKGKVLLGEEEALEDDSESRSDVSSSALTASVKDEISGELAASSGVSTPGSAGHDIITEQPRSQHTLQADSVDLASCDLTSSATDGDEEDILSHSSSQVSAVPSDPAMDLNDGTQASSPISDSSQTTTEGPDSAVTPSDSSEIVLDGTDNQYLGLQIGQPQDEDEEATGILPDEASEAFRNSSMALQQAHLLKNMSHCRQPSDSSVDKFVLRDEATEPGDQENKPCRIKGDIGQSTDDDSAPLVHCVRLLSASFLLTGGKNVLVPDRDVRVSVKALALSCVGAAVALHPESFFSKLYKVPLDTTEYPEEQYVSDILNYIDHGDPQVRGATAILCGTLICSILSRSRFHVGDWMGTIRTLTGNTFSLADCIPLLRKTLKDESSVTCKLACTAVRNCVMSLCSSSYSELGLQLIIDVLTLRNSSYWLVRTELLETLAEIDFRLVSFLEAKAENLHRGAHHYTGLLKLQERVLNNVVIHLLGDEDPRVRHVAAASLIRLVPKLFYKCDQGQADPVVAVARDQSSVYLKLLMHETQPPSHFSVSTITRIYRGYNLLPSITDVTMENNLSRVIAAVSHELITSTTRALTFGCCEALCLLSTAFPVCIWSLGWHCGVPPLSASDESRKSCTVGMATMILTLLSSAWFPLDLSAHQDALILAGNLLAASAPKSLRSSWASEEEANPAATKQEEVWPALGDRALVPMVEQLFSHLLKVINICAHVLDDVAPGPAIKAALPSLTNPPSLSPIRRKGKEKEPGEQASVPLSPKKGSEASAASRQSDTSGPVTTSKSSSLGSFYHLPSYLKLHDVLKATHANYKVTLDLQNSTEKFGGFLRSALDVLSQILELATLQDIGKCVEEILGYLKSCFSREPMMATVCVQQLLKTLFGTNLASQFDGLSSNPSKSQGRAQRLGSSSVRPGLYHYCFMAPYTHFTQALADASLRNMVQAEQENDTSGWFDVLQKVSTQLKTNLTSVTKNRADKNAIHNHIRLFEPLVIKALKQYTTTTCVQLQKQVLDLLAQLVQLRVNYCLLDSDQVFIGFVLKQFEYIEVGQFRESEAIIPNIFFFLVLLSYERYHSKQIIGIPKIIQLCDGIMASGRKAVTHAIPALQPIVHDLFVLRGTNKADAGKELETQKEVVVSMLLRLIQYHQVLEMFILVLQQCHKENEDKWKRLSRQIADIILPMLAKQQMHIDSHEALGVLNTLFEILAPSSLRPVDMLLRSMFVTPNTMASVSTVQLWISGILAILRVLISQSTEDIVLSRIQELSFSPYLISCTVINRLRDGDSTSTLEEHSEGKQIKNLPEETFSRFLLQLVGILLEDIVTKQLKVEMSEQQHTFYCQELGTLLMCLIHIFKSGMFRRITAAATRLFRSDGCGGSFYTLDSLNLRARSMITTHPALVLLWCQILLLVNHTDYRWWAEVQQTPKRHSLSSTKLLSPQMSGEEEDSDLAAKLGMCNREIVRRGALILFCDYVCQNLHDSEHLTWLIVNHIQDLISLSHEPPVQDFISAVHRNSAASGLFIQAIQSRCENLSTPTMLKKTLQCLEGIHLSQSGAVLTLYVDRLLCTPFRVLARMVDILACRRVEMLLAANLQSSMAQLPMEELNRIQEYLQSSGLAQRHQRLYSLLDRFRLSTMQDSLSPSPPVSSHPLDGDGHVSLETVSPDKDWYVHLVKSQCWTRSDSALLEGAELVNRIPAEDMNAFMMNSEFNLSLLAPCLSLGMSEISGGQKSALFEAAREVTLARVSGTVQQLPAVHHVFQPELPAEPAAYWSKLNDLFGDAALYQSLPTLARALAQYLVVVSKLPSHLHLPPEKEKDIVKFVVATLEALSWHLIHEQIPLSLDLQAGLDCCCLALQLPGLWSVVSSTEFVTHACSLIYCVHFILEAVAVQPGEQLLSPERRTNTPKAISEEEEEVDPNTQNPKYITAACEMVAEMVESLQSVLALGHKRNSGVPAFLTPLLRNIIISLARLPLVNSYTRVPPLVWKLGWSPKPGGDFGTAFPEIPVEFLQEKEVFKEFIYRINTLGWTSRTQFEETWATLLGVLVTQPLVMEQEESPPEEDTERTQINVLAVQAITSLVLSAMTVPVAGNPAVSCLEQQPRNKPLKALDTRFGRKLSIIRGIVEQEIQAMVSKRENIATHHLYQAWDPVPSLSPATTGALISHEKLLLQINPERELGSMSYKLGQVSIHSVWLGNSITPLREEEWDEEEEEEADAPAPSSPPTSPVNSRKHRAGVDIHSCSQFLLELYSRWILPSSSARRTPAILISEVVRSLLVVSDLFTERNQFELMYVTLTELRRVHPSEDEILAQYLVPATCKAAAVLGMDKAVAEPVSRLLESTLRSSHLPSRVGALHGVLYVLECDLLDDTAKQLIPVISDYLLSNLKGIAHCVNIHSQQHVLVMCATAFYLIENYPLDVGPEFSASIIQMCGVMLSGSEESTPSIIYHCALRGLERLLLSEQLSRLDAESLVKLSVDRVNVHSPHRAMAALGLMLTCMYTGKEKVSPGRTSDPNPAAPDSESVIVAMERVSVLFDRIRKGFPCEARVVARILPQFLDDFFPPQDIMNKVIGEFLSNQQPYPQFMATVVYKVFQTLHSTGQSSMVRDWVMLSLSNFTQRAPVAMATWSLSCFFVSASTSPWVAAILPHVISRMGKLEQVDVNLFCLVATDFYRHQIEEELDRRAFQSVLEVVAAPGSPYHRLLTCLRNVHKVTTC
Sequence of UniProt Q8IWB1 (Q8IWB1 whole entry, looked up): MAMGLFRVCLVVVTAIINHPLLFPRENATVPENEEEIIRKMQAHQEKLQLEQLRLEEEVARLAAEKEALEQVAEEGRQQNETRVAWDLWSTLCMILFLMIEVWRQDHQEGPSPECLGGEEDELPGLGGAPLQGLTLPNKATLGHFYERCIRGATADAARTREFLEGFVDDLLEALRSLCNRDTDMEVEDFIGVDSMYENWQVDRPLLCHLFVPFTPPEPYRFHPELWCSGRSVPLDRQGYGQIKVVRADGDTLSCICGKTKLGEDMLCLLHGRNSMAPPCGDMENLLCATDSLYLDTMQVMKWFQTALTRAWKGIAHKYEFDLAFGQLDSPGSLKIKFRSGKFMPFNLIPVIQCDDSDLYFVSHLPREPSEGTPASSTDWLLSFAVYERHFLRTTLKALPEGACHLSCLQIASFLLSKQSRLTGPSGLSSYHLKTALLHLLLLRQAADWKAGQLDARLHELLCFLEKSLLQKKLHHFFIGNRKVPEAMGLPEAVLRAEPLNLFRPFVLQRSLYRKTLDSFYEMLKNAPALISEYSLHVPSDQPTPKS
Sequence of UniProt Q9BQQ3 (Q9BQQ3 whole entry, looked up): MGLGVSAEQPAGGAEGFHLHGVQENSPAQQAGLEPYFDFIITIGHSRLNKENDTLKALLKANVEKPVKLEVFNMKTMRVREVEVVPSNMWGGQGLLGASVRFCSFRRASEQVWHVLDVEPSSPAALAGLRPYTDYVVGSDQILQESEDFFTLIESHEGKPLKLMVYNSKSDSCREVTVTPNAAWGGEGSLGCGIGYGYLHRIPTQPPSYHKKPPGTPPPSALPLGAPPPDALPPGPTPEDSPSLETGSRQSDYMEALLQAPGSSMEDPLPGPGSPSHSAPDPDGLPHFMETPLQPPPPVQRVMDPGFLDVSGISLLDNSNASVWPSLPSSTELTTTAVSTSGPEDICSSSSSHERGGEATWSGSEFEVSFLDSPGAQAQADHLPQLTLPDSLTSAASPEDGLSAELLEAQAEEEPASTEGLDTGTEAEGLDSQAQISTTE
Sequence of UniProt P02724 (P02724 whole entry, looked up): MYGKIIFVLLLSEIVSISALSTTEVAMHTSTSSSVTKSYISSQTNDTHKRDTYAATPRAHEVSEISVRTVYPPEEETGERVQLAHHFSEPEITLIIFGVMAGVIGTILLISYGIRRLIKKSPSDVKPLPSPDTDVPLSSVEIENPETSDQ

| Target | log2 fold change (alvocidib) | log2 fold change [1] | log2 fold change (lapatinib) | log2 fold change (pictilisib) | log2 fold change (crizotinib) | log2 fold change [2] | log2 fold change (gandotinib) | log2 fold change (doramapimod) | log2 fold change (bafetinib) | log2 fold change [3] | log2 fold change [4] | log2 fold change (duvelisib) | log2 fold change (defactinib) | log2 fold change (encorafenib) | log2 fold change [5] | log2 fold change (tozasertib) | log2 fold change (Tubastatin A) | log2 fold change [6] | log2 fold change (alisertib) | log2 fold change (gefitinib) |
| --- | --- | --- | --- | --- | --- | --- | --- | --- | --- | --- | --- | --- | --- | --- | --- | --- | --- | --- | --- | --- |
| HOMER3 (UniProt Q9NSC5) | -0.066 | 0.069 | 0.091 | 0.42 (active) | 0.021 | 0.048 | 0.061 | 0.016 | 0.234 | -0.072 |  |  |  |  |  |  |  |  |  |  |
| GPLD1 (UniProt P80108) |  |  |  |  | -0.108 |  |  | 0.081 |  |  | -0.452 | -0.049 |  |  |  |  |  |  |  |  |
| GTPBP6 (UniProt O43824) | 0.046 |  |  |  |  | 0.149 | 0.156 |  |  | -0.023 | 0.673 | -0.003 | 0.163 | -0.076 | 0.235 | 0.023 |  |  |  |  |
| GORASP1 (UniProt Q9BQQ3) | -0.052 | 0.076 | -0.031 |  | 0.015 | -0.103 | 0.002 | 0.015 |  | -0.028 | -0.071 | -0.018 | 0.008 | 0.108 | -0.009 | -0.087 | -0.035 | 0.018 | -0.037 | 0.016 |
| KATNBL1 (UniProt Q9H079) | -0.106 | 0.025 | -0.013 |  | -0.066 | 0.05 | -0.021 | -0.069 |  | 0.01 | 0.037 | 0.164 | -0.014 | -0.137 | -0.188 | 0.169 |  | -0.033 | -0.161 | -0.254 |
| ITGB1BP2 (UniProt Q9UKP3) | -0.116 |  |  |  |  | -0.18 | 0.86 (active) |  |  | 0.548 | -0.018 | -0.005 | -0.112 | -0.137 | 0.044 | -0.259 |  |  |  |  |
| HMGN5 (UniProt Q5JSK9) |  | 0.055 | -0.04 | 0.017 |  |  |  |  | -0.04 |  |  |  |  | 0.055 | -0.111 | 0.074 |  |  | 0.049 | 0.063 |
| GYPA (UniProt P02724) | 0.311 | 0.06 | 0.074 | -0.01 | 0.017 | 0.528 (active) | -0.197 | -0.033 | 0.229 | -0.234 | 0.207 | 0.013 | 0.063 | -0.004 | -0.015 | -0.02 | 0.068 | 0.005 |  |  |
| IGFBP4 (UniProt P22692) | -0.149 | 0.454 (active) | -0.007 | 0.015 | -0.042 | 0 | 0.019 | 0.014 | -0.149 | 0.095 | -0.084 | -0.029 |  |  |  |  | -0.083 | 0.045 | -0.005 | 0.005 |
| IMPDH2 (UniProt H0Y4R1) | -0.12 | -0.035 | 0.074 | -0.133 | 0.19 | -0.056 | 0.16 | 0.028 | 0.022 | 0.065 | 0.014 | 0.011 | 0.101 | -0.014 | -0.505 (active) | -0.028 | -0.554 (active) |  | -0.038 | 0.052 |
| HSPA8 (UniProt E9PN89) | -0.248 | 0.013 | 0.046 | 0.05 | -0.31 | -0.706 (active) | 0.169 | 0.314 | -0.021 | 0.299 | -0.075 | 0.004 |  | 0.088 | 0.035 | 0.074 | 0.066 | -0.074 | 0.11 | 0.076 |
| HTT (UniProt P42858) | 0 |  |  | -0.028 | -0.042 | -0.012 | -0.124 | 0.006 | -0.112 | 0.094 | -0.043 | -0.016 | 0.048 | 0.008 | -0.003 | 0.002 | -0.195 | 0.022 | -0.005 | -0.032 |
| ISL2 (UniProt Q96A47) | 0.36 |  |  | 0 | 0.001 | 0.609 (active) | -0.104 | -0.074 | -0.055 | -0.096 | 0.025 | 0.006 |  |  |  |  | 0.032 | -0.042 |  |  |
| GSK3B isoform 2 (UniProt P49841) | 0.518 | 0 | -0.083 | 0.191 | 0.003 | 0.018 | 0.59 | 0.03 | -0.041 | -0.06 | 0.114 | -0.02 | 0.562 | 0.425 | -0.114 | -0.078 | -0.077 | 0.015 |  | 0.029 |
| IPP (UniProt Q9Y573) | 0.001 | 0.06 | 0.04 |  |  | 0.067 | -0.172 |  |  | 0.074 | 0.029 | -0.016 | 0.016 | -0.138 | -0.171 | 0.078 | -0.075 | -0.07 |  |  |
| ITM2B (UniProt Q9Y287) | 0.015 |  |  | -0.087 | 0.005 | -0.061 | -0.037 | 0.007 | -0.032 | 0.138 | 0.074 | 0.033 | 0.16 |  |  |  | 0.007 | 0.037 | 0.006 | 0.008 |
| IGF2BP2 isoform 6 (UniProt Q9Y6M1) |  | 0.289 | 0.084 |  |  |  |  |  |  |  |  |  |  |  |  |  |  |  |  |  |
| HNRNPM (UniProt M0QZM1) |  |  |  | 0.076 | -0.07 |  |  | -0.017 | -0.243 |  | 0.128 | -0.06 | 0.073 | 0.006 | -0.025 | 0.075 |  |  |  |  |
| HMGA1 isoform 2 (UniProt P17096) | 0.289 | -0.038 | -0.005 |  | 0.125 | 0.731 (active) | -0.26 | -0.274 |  | -0.491 | 0.034 | -0.011 |  |  |  |  | 0.102 | 0.085 | -0.255 | -0.442 |
| KIAA0930 isoform 2 (UniProt Q6ICG6) | -0.067 | 0.013 | -0.068 | 0.016 | -0.067 | -0.121 | 0.055 | 0.055 | -0.051 | 0.191 | -0.118 | -0.037 | 0.03 | -0.089 | -0.032 | -0.015 | 0.077 |  | 0.073 | -0.063 |
| ITPRIP (UniProt Q8IWB1) |  |  |  |  |  |  |  |  |  |  | -0.268 | 0.179 |  |  |  |  |  | 0.994 (active) |  |  |
| HDAC3 (UniProt E7ESJ6) |  | -0.005 | -0.073 |  |  |  |  |  |  |  |  |  |  |  |  |  |  |  |  |  |
| HSPBAP1 (UniProt Q96EW2) | -0.094 | -0.104 | -0.074 | -0.014 | -0.111 | -0.076 | 0.15 | 0.125 | 0.052 | -0.141 | -0.547 (active) | 0.022 |  | 0.097 | -0.154 | -0.025 | -0.139 | 0.02 | -0.113 | -0.005 |
